Screens: PubChem, The Scripps Research Institute Molecular Screening Center
HTR5A inv ctr: inverse agonist of human HTR5A in OPRM1-OPRD1 counter-screen | HTR5A cell line, luminescence, inverse agonism | inhibition, % at 9.3 µM | P47898 | AID 504634 | actives 0.083% (n = 340,000); in the data active = inhibition mostly above about 23%, no sharp cut-off; inactive = mostly below about 18%;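 note: 0% = cells with DMSO and 100% = no-cell wells with DMSO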
Target sequence (P47898 whole entry, looked up): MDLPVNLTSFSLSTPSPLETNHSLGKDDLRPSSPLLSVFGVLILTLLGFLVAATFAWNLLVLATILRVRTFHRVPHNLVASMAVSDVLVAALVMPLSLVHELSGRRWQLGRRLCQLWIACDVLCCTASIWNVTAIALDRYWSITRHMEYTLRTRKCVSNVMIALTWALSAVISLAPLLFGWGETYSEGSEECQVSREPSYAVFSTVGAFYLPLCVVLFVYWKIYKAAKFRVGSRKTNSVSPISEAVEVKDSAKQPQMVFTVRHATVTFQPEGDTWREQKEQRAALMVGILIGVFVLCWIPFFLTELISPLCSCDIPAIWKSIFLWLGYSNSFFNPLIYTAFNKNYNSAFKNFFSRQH
MsrA inhibitor: inhibitors of bovine MsrA; purified bovine MsrA, absorbance read-out; inhibition, % at 15.5 µM; actives 0.75% (n = 360,000); in the data active = inhibition above about 4.5%;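 note: 0% = vehicle wells with enzyme and 100% = reference inhibitor wells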
HTR5A ag ctr: counter-screen for OPRM1-OPRD1 agonists: human HTR5A agonism; P47898; HTR5A agonist assay, luminescence, cell-based; activation, % at 9.3 µM; actives 0.61% (n = 340,000); in the data active = activation mostly above about 9.5%, no sharp cut-off; inactive = mostly below about 7.6%;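 note: 0% = cells with vehicle only and 100% = reference agonist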
MOR-DOR ag: agonists of human mu-delta opioid receptor heterodimerization | cells, OPRM1-OPRD1 heterodimerization, luminescence | activation, % at 9.3 µM | P35372+P41143 | actives 0.3% (n = 340,000) | AID 504326; in the data active = activation above about 18%;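 note: 0% = vehicle-treated cells and 100% = reference agonist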
OPRM1-OPRD1 inv: inverse agonists of human mu-delta opioid receptor heterodimerization. P35372+P41143. cell-based MOR-DOR heterodimer luminescence, inverse agonism. inhibition, % at 9.3 µM. actives 0.21% (n = 340,000); in the data active = inhibition above about 22%, passing the limit was not always enough;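 note: 0% = cells with DMSO and 100% = wells without cells with DMSO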
bovine MsrA act: activates bovine MsrA enzyme. actives 0.3% (n = 360,000). AID 602163. purified bovine MsrA, absorbance read-out. activation, % at 10.6 µM; in the data active = activation above about 7.5%;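 note: 0% = vehicle and 100% = reference activator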
OPRM1-D1 inv cf: confirmation of human OPRM1-OPRD1 heterodimerization inverse agonists | actives 20% (n = 580) | shares compounds with OPRM1-OPRD1 inv | cells expressing OPRM1/OPRD1 heterodimer, luminescence | inhibition, % at 9.3 µM; in the data active = inhibition above about 32%;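 note: 0% = cells with DMSO and 100% = wells lacking cells with DMSO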
HTR5A inv ctr2: HTR5A inverse agonism, opioid heterodimer counter-screen; shares compounds with OPRM1-OPRD1 inv; HTR5A-expressing cells, luminescence; inhibition, % at 9.3 µM; 580 tested, under 10 active; call rule not given here;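 note: 0% = cells with DMSO and 100% = no-cell wells with DMSO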
Numbers without * were called inactive; i = inactive; . = no result shown. Only some compounds are listed: those with a hit (about 1.9% of all), similar ones and a draw of the others.

SMILES | HTR5A inv ctr | MsrA inhibitor | HTR5A ag ctr | MOR-DOR ag | OPRM1-OPRD1 inv | bovine MsrA act | OPRM1-D1 inv cf | HTR5A inv ctr2
O=C1Nc2ccccc2C1=Nc1cccc([N+](=O)[O-])c1 | -4 | 0 | 1 | -8 | 48* | 0 | -138 | -12
COc1ccc(Sc2cccc(Cl)c2)c(C(=O)O)c1 | . | 0 | . | . | . | . | . | .
COc1cc(/C=N/N=C(\N)c2nonc2N)cc(OC)c1O | 6 | 3 | -2 | 0 | 1 | -4 | . | .
COC(=O)c1cc(S(=O)(=O)NCC2CCN(Cc3ccc(F)cc3)CC2)cn1C | -3 | 0 | 1 | -2 | 9 | -2 | . | .
CN(C)CC(=O)c1ccc(-c2ccccc2)cc1 | 0 | -1 | -1 | -6 | 34* | 0 | -42 | -12
CCc1cc(-c2[nH]ncc2-c2ccc3c(c2)OCO3)c(O)cc1O | -10 | 1 | 15 | 4 | -25 | -1 | . | .
Cc1cc(C)cc(OCC(=O)NNC(=S)NC(=O)C2CC2)c1 | 9 | -1 | -4 | -7 | 39* | -2 | -237 | -14
CNS(=O)(=O)c1cccc(C(=O)OCC(=O)c2ccc(S(=O)(=O)N3CCCCC3)cc2)c1 | 13 | 0 | -5 | -10 | 53* | -5 | 24 | 18
Cc1cccc2c1N(CCOc1ccc(C(C)(C)C)cc1)C(=O)C2=O | 5 | -1 | -2 | -6 | 36* | 2 | -14 | -110
COC(=O)C1=C(C)N(Cc2ccccc2C(F)(F)F)C(=NCc2ccc3c(c2)OCO3)NC1CCc1ccccc1 (stereo not given) | . | -1 | . | . | . | . | . | .
COc1ccc2nc(NN=C(C)c3ccccn3)cc(C)c2c1 | 17 | 0 | -4 | -8 | 39* | -8 | -34 | -91
CCCCCOc1ccc(CSCCNC(=S)Nc2ccccc2)cc1 | -5 | 2 | -1 | 0 | 2 | -3 | . | .
COc1ccc2c(c1)/C(=C/c1cc(OC)c(OC)c(OC)c1)C(=O)N2 | 0 | 2 | 0 | -2 | 8 | -8 | . | .
C/C(=N\NC(=O)c1cccnc1)c1cccc([N+](=O)[O-])c1 | 11 | 0 | 4 | -3 | 15 | -8 | . | .
COC(=O)[C@H](Cc1ccccc1)N[C@H](c1ccc(OC)cc1)[C@@H](O)Cc1ccccc1 | . | -1 | . | . | . | . | . | .
Cn1nnc(NC(=S)NC(=O)c2cccc3ccccc23)n1 | 5 | -1 | -1 | -8 | 41* | -3 | 9 | 3
CC(=O)C1=C(O)C(=O)N(Cc2ccccc2)C1c1ccc(F)cc1 (stereo not given) | 7 | 0 | -2 | 0 | 2 | -3 | . | .
CC(C)c1ccc(NS(=O)(=O)c2ccc(-n3cccn3)cc2)cc1 | -8 | 0 | 2 | 9 | -48 | -2 | . | .
O=C(CSc1nnnn1-c1ccccc1)NCC1(N2CCCCC2)CCCCC1 | 14 | -1 | -6 | -3 | 14 | -2 | . | .
O=C1c2ccccc2-c2nnc(-c3ccc(F)cc3)cc21 | 4 | 1 | -1 | -16 | 81* | 8 | 21 | 2
O=C(CC1(O)C(=O)Nc2ccccc21)c1ccc(-n2cnnn2)cc1 (stereo not given) | 15 | 0 | -4 | -9 | 40* | -1 | 33* | -1
COc1ccc(CC(=O)OCC(=O)c2ccc(S(=O)(=O)N3CCCCC3)cc2)cc1 | 29 | 0 | -11 | -13 | 50* | -7 | 13 | 8
CC(C(=O)OCC(=O)c1cccc([N+](=O)[O-])c1)N1C(=O)C2C3C=CC(C3)C2C1=O (stereo not given) | 19 | -1 | -7 | -9 | 48* | -2 | i | -16
NS(=O)(=O)c1ccc(N=C2C(=O)Nc3ccccc32)cc1 | 7 | 0 | -3 | -12 | 64* | -4 | 27 | -7
COC(=O)Nc1nnc(COc2cccc(C)c2)s1 | 3 | 1 | -1 | -2 | 11 | -2 | . | .
SMILES | HTR5A inv ctr | MsrA inhibitor | HTR5A ag ctr | MOR-DOR ag | OPRM1-OPRD1 inv | bovine MsrA act | OPRM1-D1 inv cf | HTR5A inv ctr2
Nc1[nH]c(C(=O)c2ccccc2)c(-c2ccccn2)c1C(=O)c1c[nH]c2ccc(F)cc12 | . | 1 | . | . | . | . | . | .
Nc1[nH]c(N=NC(=O)c2ccc(F)cc2)c2ccccc12 | -21 | 4 | 8 | -4 | 20 | -12 | . | .
O=C(COc1ccccc1)OCC(=O)c1ccc(S(=O)(=O)N2CCCCC2)cc1 | 6 | -2 | -2 | -19 | 80* | 0 | -27 | -135
O=C(N/C(=C/c1ccc(Br)cc1)C(=O)N1CCOCC1)c1ccco1 | 12 | 1 | -1 | -1 | 4 | -3 | . | .
NC(=O)c1ccc(NC(=O)COC(=O)CCCN2C(=O)c3cccc4cccc(c34)C2=O)cc1 | -10 | 1 | -1 | -3 | 18 | -12 | . | .
CCC1Nc2ncnc(N3CCN(c4ccccc4)CC3)c2N(Cc2ccc(C)cc2)C1=O (stereo not given) | 36 | 2 | -16 | -11 | 50* | -8 | 36* | 56*
Cc1ccc2c(c1)/C(=N/N1C(=O)c3ccccc3C1=O)C(=O)N2 | 7 | 2 | -2 | -5 | 28* | -1 | 5 | 14
COc1cc(OC)cc(C(=O)OCC(=O)c2ccc(S(=O)(=O)N3CCCCC3)cc2)c1 | -17 | 0 | 7 | -2 | 6 | 0 | . | .
COC(=O)C1=C(C)N(Cc2ccc(C(F)(F)F)cc2)C(=NCc2ccc3c(c2)OCO3)NC1c1ccccc1 (stereo not given) | . | -1 | . | . | . | . | . | .
Cc1ccccc1NC(=O)CCC(=O)OCC(=O)c1cccc([N+](=O)[O-])c1 | 33 | -1 | -10 | -13 | 60* | -2 | i | 4
Cc1ccccc1NC(=O)COc1coc(CN2CCCc3ccccc32)cc1=O | 9 | 1 | -4 | 2 | -11 | 0 | . | .
Cc1cccc(NC(=S)NNc2ncc(C(F)(F)F)cc2Cl)c1 | 49 | 1 | -2 | -9 | 45* | -5 | 33* | 22
c1cc(-c2cc3cc4c(cc3cn2)OCO4)cs1 | -28 | 0 | 9 | -2 | 14 | 3 | . | .
CCOC(=O)c1c(N)sc(N)c1C(=O)OCC | 12 | 0 | 8 | -10 | 51* | -2 | i | -4
COc1cc(/C=C/C(=O)OCC(=O)Nc2ccc(S(=O)(=O)N3CCCC3)cc2)ccc1O | 16 | 1 | -4 | -1 | 4 | -10 | . | .
ON(Cc1c(F)cccc1Cl)Cc1c(F)cccc1Cl | 2 | 0 | -4 | -7 | 35* | -6 | 70* | 9
CCc1ccccc1NC(=O)Cn1nc(C(F)(F)F)c2c1CCC2 | 11 | 1 | -9 | 1 | -6 | -2 | . | .
O=[N+]([O-])c1ccc(N2CCN(CCO)CC2)cc1Sc1ccccn1 | 21 | 1 | -2 | 0 | 4 | -5 | . | .
CC(C)[C@H](NC(=O)c1ccccc1)C(=O)OCC(=O)c1ccc(S(=O)(=O)N2CCCCC2)cc1 | 1 | -1 | -1 | -5 | 30* | -3 | -27 | -6
CCCNC(=O)c1nnsc1S(=O)(=O)c1ccc(Cl)cc1 | 11 | 2 | -4 | -6 | 32* | -16 | 12 | -5
COC(=O)c1ccc(NC2(C#N)C(=O)Nc3ccccc32)cc1 (stereo not given) | 12 | 0 | -4 | -14 | 83* | -1 | 64* | 16
